In PubChem BioAssay AID1159580 (chemical genetic matrix, 2015):
Out of some 5,500 compounds screened, about 2,000 (36%) were called active. Another 18% or so got no clear call; they are omitted. No stated cut-off is given here; in the data, active means normalized growth mostly below about 0.91 (no sharp cut-off); inconclusive means no clear call, values can overlap the other calls; inactive means mostly above about 0.92. The list shows a part of the results.

Experiment: chemical genetic growth profiling, strain panel (AID 1159580);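 further: tested at 20 µM; growth read once vehicle control cultures reached saturation at 30 °C; 1 = growth at the plate median or of vehicle wells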
Conditions: S. cerevisiae deletion strains, growth OD

Measured: normalized growth

CCN(CC)C(=O)N[C@@H]1C=C2c3cccc4[nH]cc(c34)C[C@H]2N(C)C1
inactive: locus YAL040C, strain CLN3, stronger effect = lower value 1.08 | locus YCL061C, strain MRC1 (second series), stronger effect = lower value 1 | locus YDR363W, strain ESC2, stronger effect = lower value 0.989 | locus YER002W, strain NOP16, stronger effect = lower value 1 | locus YGR078C, strain PAC10, stronger effect = lower value 0.985 | locus YJR075W, strain HOC1, stronger effect = lower value 0.983 | locus YMR263W, strain SAP30, stronger effect = lower value 0.991 | locus YNL153C, strain GIM3, stronger effect = lower value 1.02 | locus YNL175C, strain NOP13, stronger effect = lower value 1.01 | locus YNL197C, strain WHI3, stronger effect = lower value 1 | locus YNL224C, strain SQS1, stronger effect = lower value 0.997 | locus YNL322C, strain KRE1, stronger effect = lower value 0.997 | locus YOR083W, strain WHI5 (second series), stronger effect = lower value 0.992
